“And” between values parts separate entries of the source, which are not always exact repeats. Equal entries are not always repeated. Results filed as inconclusive are left out. The source made the active and inactive calls. The call rests on the fitted dose curve; in most records, active means well fitted inhibition curve with a large enough effect; inconclusive means small, poorly fitted or top-dose-only effect; inactive means flat fitted curve, though single readings scatter. Where a SMILES comes first, the peptide text is derived from it. Bridges are numbered along the chain shown (N, C = ends). [ ]: non-standard residue; d: D form. The star is where a group is joined. X2 = CC[C@H](C)CCCCC(=O)*; Dab = NCC[C@H](N)C(=O)O
assay: P-glycoprotein substrates identified in KB-8-5-11 adenocarcinoma cell line, qHTS therapeutic library screen (AID 1346987); settings: KB-8-5-11 (P-gp overexpressing) viability, CellTiter-Glo, 72 h; series mostly up to 44.5 µM; activity change, negative = cytotoxicity: at the top concentration; further: nearly all actives have a fitted effect of over 65% in size
Procedure, shortened: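 Steps: plate 500 KB-8-5-11 cells/well in DMEM + 10% FCS (colchicine removed); pin compounds in dose-response; incubate 72 h, 37 degree C, 5% CO2; add CellTiter-Glo, 5 min; read luminescence.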
On the % scale 0 is the no-effect control and ±100 the full control effect; potency means the concentration at half of the fitted maximal effect.

Row | SMILES | activity change, negative = cytotoxicity | outcome | Potency
1 | CC(CN(C)C)CN1c2ccccc2S(=O)(=O)c2ccccc21 (centres undefined) | -21.3% (inactive) |  | 
2 | O=C(COc1ccc(C(=O)c2ccccc2)cc1)NC1CCN(Cc2ccccc2)CC1 | -21.6% (inactive) |  | 
3 | O=C(Cn1c(=O)sc2ccc(Cl)cc21)N1CCN(CCO)CC1 | -14.6% (inactive) |  | 
4 | C=C1C(OC2OC(CO)C(O)C(O)C2O)CC2C(C)(C)C(O)CCC2(C)C1CC/C(C)=C\COC(=O)CC(=O)O (centres undefined) |  | inactive [at 17.3 µM] | 
5 | CC[C@H](C)CCCCC(=O)N[C@@H](CCN)C(=O)N[C@H](C(=O)N[C@@H](CCN)C(=O)N[C@H]1CCNC(=O)[C@H]([C@@H](C)O)NC(=O)[C@H](CCN)NC(=O)[C@H](CCN)NC(=O)[C@H](CC(C)C)NC(=O)[C@@H](CC(C)C)NC(=O)[C@H](CCN)NC1=O)[C@@H](C)O (X2-[Dab]T[Dab][Dab][Dab][dL]L[Dab][Dab]T; lactam 4-C) | 14.9% (inactive) |  | 
6 | COc1cc(C(=O)NCC2(N(C)C)CCCC2)cc(OC)c1OCc1ccccc1 | -22.3% (inactive) |  | 
7 | COC1=CC(=O)O/C1=C(/OC)[C@@H]1O[C@H]1c1ccccc1 | 0.237% (inactive) |  | 
8 | CC1=C(C(=O)OC2CCCCC2)C(c2ccc([N+](=O)[O-])cc2)C2=C(CC(C)(C)CC2=O)N1 (centres undefined) |  | inactive | 
9 | O=S(=O)(O)Oc1ccc(C(c2ccc(OS(=O)(=O)O)cc2)c2ccccn2)cc1 | 8.69% (inactive) |  | 
10 | O=C(NC1CCN(CCCCC2(C(=O)NCC(F)(F)F)c3ccccc3-c3ccccc32)CC1)c1ccccc1-c1ccc(C(F)(F)F)cc1 |  |  | 20.6 µM (active)
11 | CCC(=O)N1CCOc2c(cc(-c3ccc(OC)c(OC)c3)cc2OC[C@H]2CCCN(C)C2)C1 | -19.4% (inactive) |  | 
12 | CCCNCCc1ccc(NS(=O)(=O)c2ccc(OC(F)(F)F)cc2)cc1 | -6.03% (inactive) |  | 
13 | CC(=O)NC(C(=O)O[C@H]1CCC(C)(C)[C@@H]2CC=C3C(=O)OCC3(O)[C@@]12C)C(C)C (some centres undefined) |  | inactive | 
14 | COc1ccc(CCO[C@@H]2O[C@H](CO[C@H]3OC[C@](O)(CO)[C@H]3O)[C@@H](OC(=O)/C=C/c3ccc(O)c(O)c3)[C@H](O[C@@H]3O[C@@H](C)[C@H](O)[C@@H](O)[C@H]3O)[C@H]2O)cc1OC | 2.86% [at 17.3 µM] (inactive) |  | 
15 | O=C1Cc2c([nH]c3ccc(Br)cc23)-c2ncccc2N1 | -6.51% (inactive) |  | 
16 | CC(C)c1cccc(C(C)C)c1NC(=O)Nc1ccc(Sc2ccc([N+](=O)[O-])cc2)cc1 |  |  | 5.8 µM (active)
17 | NS(=O)(=O)c1ccc(NC(=O)Nc2ccc(F)cc2)cc1 | -0.748% (inactive) |  | 
18 | N[C@@H](C(=O)N[C@H]1C(=O)N2C(C(=O)O)=C(Cl)CC[C@H]12)c1ccccc1 | -0.412% (inactive) |  | 
19 | COC[C@H](c1ccc(C(F)(F)F)cc1)N1CCN(C2(C)CCN(C(=O)c3c(C)ncnc3C)CC2)C[C@H]1C | -7.33% (inactive) |  | 
20 | CCN(CC)C(=O)c1ccc(Nc2nc(OCC3CCCCC3)c3[nH]cnc3n2)cc1 |  |  | 18.4 µM (active)
21 | C[C@H]1C[C@H]2[C@@H]3CCC4=CC(=O)C=C[C@]4(C)[C@@]3(F)[C@@H](O)C[C@]2(C)[C@@]1(O)C(=O)CCl | -24.6% (inactive) |  | 
22 | C[C@@H]1O[C@@H](O[C@H]2[C@@H](OC(=O)[C@]34CCC(C)(C)CC3C3=CCC5[C@@]6(C)C[C@H](O)[C@H](O[C@@H]7O[C@H](CO)[C@@H](O)[C@H](O)[C@H]7O[C@@H]7OC[C@@H](O)[C@H](O)[C@H]7O)[C@@](C)(C(=O)O)C6CC[C@@]5(C)[C@]3(C)CC4)OC[C@H](O)[C@@H]2O)[C@H](O)[C@H](O)[C@H]1O[C@@H]1OC[C@@H](O)[C@H](O)[C@H]1O (some centres undefined) |  | inactive [at 9.29 µM] | 
23 | CO[C@H]1[C@@H](O)[C@H](N)[C@@H](O[C@H]2O[C@H]([C@H](C)N)CC[C@H]2N)[C@H](O)[C@@H]1N(C)C(=O)CN | 0.911% (inactive) |  | 
24 | O=C(O)C1=CO[C@@H](O[C@@H]2O[C@H](CO)[C@@H](O)[C@H](O)[C@H]2O)[C@@H]2C(CO)=CC[C@H]12 | 2.03% (inactive) |  | 
25 | CCO[C@H]1CN(C2CCC(O)(c3ccc4c(c3)OCO4)CC2)C[C@@H]1NC(=O)CNC(=O)c1cccc(C(F)(F)F)c1 (some centres undefined) | -4% (inactive) |  | 
26 | N#Cc1cc(C2=Nc3ccc(Br)cc3NC(=O)C2)ccn1 | 9.82% (inactive) |  | 
27 | COc1cc(O)c2c(c1)/C=C/C[C@H](O)[C@H](O)C(=O)/C=C\C[C@H](C)OC2=O |  |  | 9.2 µM (active) and 8.2 µM (active)
28 | CC1(NC(=O)c2ccc(C#Cc3cccc(F)c3)cn2)COC1 | -18.1% (inactive) |  | 
29 | CC(=O)OC(C)(C)/C=C/C(=O)C(C)(O)C1C(O)CC2(C)C3CC=C(C(C)(C)C(=O)O)C(CC(=O)O)C3(C)C(=O)CC12C (centres undefined) | -17.2% [at 17.3 µM] (inactive) |  | 
